Compounds with a hit are over-represented: about 1.5% of the library has one in this group of screens.
CtBP-E1A inh: blocks the CtBP interaction with E1A | activity change, % (no concentration beside the values) | AID 651724 | AlphaScreen GST-E1A/His-CtBP binding, 1536-well; active compounds read low | hit rate 0.49% among 340,000; in the data active = activity change below about -65%; inconclusive = mostly about -30% to -63%
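Homogeneous bead-based format: GST-tagged E1A captured on glutathione donor beads, His-tagged CtBP on nickel acceptor beads; compounds precede bead addition by 2 h at 37 °C.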
TrxR1 substrate: is turned over as a substrate by rat TrxR1. Potency, µM (highest dose often 114 µM). purified TrxR1 substrate turnover, NADPH consumption readout. O89049. hit rate 0.01% among 390,000; also: nearly all actives have a fitted effect of over 50% in size
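Rat TrxR1, dispensed at 90 nM, was prereduced with 400 uM NADPH (final) for 5 min at ~22 deg C, then incubated with compound 15 min before 400 uM selenite. A first-read NADPH fluorescence drop versus no-compound background flagged substrates.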
Eya2 phos inh: Eya2 (human) phosphatase inhibition. O00167. recombinant Eya2, OMFP fluorescence dephosphorylation (OMFP is methylfluorescein phosphate). Potency, µM (highest dose often 76.9 µM), usual class: inhibitors. hit rate 0.006% among 330,000
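Eya2 protein (added as 0.2 uM solution) was preincubated with compound for 10 min at ambient temperature in 50 mM HEPES pH 7.5, 50 mM NaCl, 5 uM MgCl2, 0.05% BSA, 1 mM DTT. OMFP (added at 50 uM) then reacted 10 min; fluorescence read at 485/525 nm.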
TrxR1 inh: inhibitors of rat thioredoxin reductase 1 | Potency, µM (top dose mostly 114 µM), most hits filed as inhibitors | hit rate 1% among 390,000 | O89049 | recombinant rTrxR1, NADPH fluorescence consumption, selenite substrate; also: nearly all actives have a fitted effect of over 65% in size
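Rat TrxR1 (90 nM in the dispensed reagent) was pre-reduced with 400 uM NADPH for 5 min at room temperature, then incubated with compound for 15 min. After 400 uM selenite was added, NADPH fluorescence (Ex 340/Em 450 nm) was followed for 8 min.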
Six1-Eya2 blk: blocks human Six1 binding to Eya2. activity change, % (concentration not given with the values). AlphaScreen GST-Six1/His-Eya2 binding, biochemical; active compounds read low. Q15475+O00167. AID 651725. hit rate 0.56% among 360,000; in the data active = activity change below about -65%; inconclusive = mostly about -30% to -63%
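AlphaScreen with GST-Six1 and His-Eya2 (5X mix: 250 nM and 500 nM), glutathione donor and nickel acceptor beads; buffer 50 mM Tris pH 8.0, 300 mM NaCl, 1 mM TCEP; 1 h at 37 C in the dark.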
GALK inh: galactokinase (human) inhibition; Purified GALK, Kinase-Glo residual ATP luminescence; Potency, µM (highest dose often 57.5 µM), hits mostly inhibitors; hit rate 0.007% among 270,000
Target sequence (P51570 whole entry, looked up): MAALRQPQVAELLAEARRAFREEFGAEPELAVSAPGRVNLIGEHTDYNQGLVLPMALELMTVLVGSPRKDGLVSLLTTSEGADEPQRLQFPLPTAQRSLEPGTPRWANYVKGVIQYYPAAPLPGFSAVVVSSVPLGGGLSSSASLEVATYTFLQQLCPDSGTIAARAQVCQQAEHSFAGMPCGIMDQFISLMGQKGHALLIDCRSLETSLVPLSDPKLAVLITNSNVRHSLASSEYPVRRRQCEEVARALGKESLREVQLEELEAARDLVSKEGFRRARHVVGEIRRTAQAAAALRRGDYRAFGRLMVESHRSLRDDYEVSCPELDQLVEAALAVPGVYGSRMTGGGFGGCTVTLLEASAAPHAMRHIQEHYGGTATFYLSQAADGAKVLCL
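Galactose (100 uM) and ATP (35 uM) were turned over by 5 nM GALK for 1 h at RT. Kinase-Glo Plus then converted the remaining ATP into a luminescent signal.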
Numbers stand for hits; - = inactive; ? = inconclusive; . = not tested or not shown; [ ] = another dose, or the depositor's remark. Unless noted, calls follow the shape of the dose curve; as a rule, active = well fitted curve in the direction sought with a large enough effect; inconclusive = small, poorly fitted or top-dose-only effect, or another doubt; inactive = no such curve, though single readings can be large; an effect the other way counts as inactive or inconclusive.

SMILES	CtBP-E1A inh	TrxR1 substrate	Eya2 phos inh	TrxR1 inh	Six1-Eya2 blk	GALK inh
COc1cccc2cc(C(=O)NCCc3c(C)[nH]c4ccc(Br)cc34)c(=O)oc12	.	-	.	-	.	.
CCOc1ccc(N2C(=O)CC(N3CCN(c4ccc(Cl)cc4)CC3)C2=O)cc1 (stereo not given)	.	-[2.29 µM]	-	40µM	-	-
N#Cc1cccc(NC(=O)c2cc3c(s2)-c2ccc(Cl)cc2SC3)c1	.	-	.	-	.	.
COCCN1CN(S(=O)(=O)c2ccccc2)c2nc3ccccc3nc21	-	-	-	-	-82	-
CCS(=O)(=O)c1oc(-c2ccc(F)cc2)nc1S(=O)(=O)c1ccccc1	.	-	.	0.501µM	.	.
CCCSc1oc(-c2cccs2)nc1S(=O)(=O)c1ccc(C)cc1	.	-	.	-	.	.
CN(C(=O)c1ccno1)c1nnc(-c2ccccn2)s1	?	-	-	20µM	?	-
NS(=O)(=O)c1ccc(CCNC(=O)C2COc3ccccc3C2)cc1 (stereo not given)	.	-	.	-	.	.
O=C(Nc1nnc(SCc2ccc(F)cc2)s1)c1ccccn1	-95.5	-	-	-	-90.2	-
Cc1ccccc1NC(=O)c1nc2nccc(C)n2n1	.	.	-	.	.	-
COc1cccc(/C=N/NC(=O)C(=O)N2CCCC2)c1O	-	-	-	-	-88.7	-
O=C(O)CCCN1C(=O)/C(=C\c2ccco2)SC1=S	-	-	-	22.4µM	?	-
CN(C)c1ccc(C(c2ccc(N(C)C)cc2)C(O)c2ccccc2)cc1 (stereo not given)	-	-	.	-[11.4 µM]	-65	.
Cc1ccc(-c2nn3c(=O)cc(CN4CCN(C(=O)c5ccc(C(C)(C)C)cc5)CC4)nc3s2)cc1	.	-	.	-	.	.
COc1ccc(N=c2nc(-c3ccccc3)n(-c3ccc(C)cc3)s2)cc1	.	-[0.0914 µM]	.	-	.	.
Cc1nc2scc(-c3ccco3)c2c(=O)n1/N=C/N(C)C	-	-	-	32µM	-	-
Cc1ccc(CNC(=O)CSc2nc3ccccc3nc2Cc2ccc(C)cc2)cc1	.	-	.	-	.	.
COc1cc(-c2noc(-c3ccc(NCCc4ccccc4)c([N+](=O)[O-])c3)n2)cc(OC)c1OC	.	-	.	-	.	.
COc1ccc(C(=O)c2no[n+]([O-])c2C(=O)c2ccc(OC)cc2)cc1	-	-	-	0.631µM	-	-
CCOC(=O)c1ccc2c(c1)N(CC(=O)N(C)c1ccccc1)C(=O)c1ccccc1S2	.	-	.	-	.	.
CC(C)Cc1ccc(C(C)CC2=CCC(CN(C)C)C2=O)cc1 (stereo not given)	-	-	.	45µM	-	.
CC(C)c1nnc(NC(=O)c2nc(SCc3ccc(F)cc3)ncc2Cl)s1	.	-	.	-	.	.
O=C(Nc1cccc(C(F)(F)F)c1)C1CCN(S(=O)(=O)c2cccc3nsnc23)CC1	.	-	.	-	.	.
Cc1ccc2c(=O)c(C(=O)c3ccccc3)cn(CC(=O)Nc3ccc4c(c3)OCCO4)c2n1	.	-	.	-	.	.
CCOc1ccc2c(c1)c(N=NC(=N)N)c(O)n2C	?	-	-	-	-79.8	-
SMILES	CtBP-E1A inh	TrxR1 substrate	Eya2 phos inh	TrxR1 inh	Six1-Eya2 blk	GALK inh
O=C(CCNc1ccc(Cc2ccncc2)cc1)c1ccc([N+](=O)[O-])cc1	-	-	-	16µM	-	-
C=C1C=C(C(F)F)n2ncc(C(=O)NCc3ccc(Cl)cc3Cl)c2N1	.	-	.	-	.	.
O=C(NCc1ccccn1)c1ccc2c(=O)n3nc(Nc4ccccc4)sc3nc2c1	-	-	-	-	-	-
CCOC(=O)c1c(C)[nH]c(C)c1S(=O)(=O)N1CCCC(C(=O)Nc2ccccc2OCC)C1 (stereo not given)	.	-	.	-	.	.
COc1ccc(-c2nnc(C)c3nocc23)cc1	.	-	-	20µM	-	-
CCC/C=C1/CCCOC(C(=O)NCc2ccc(C)o2)(C(F)(F)F)C1 (stereo not given)	-	-	-	13µM	-	.
O=C(OC[C@H]1O[C@@H](OC(=O)c2cc(O)c(O)c(OC(=O)c3cc(O)c(O)c(O)c3)c2)[C@H](OC(=O)c2cc(O)c(O)c(OC(=O)c3cc(O)c(O)c(O)c3)c2)[C@@H](OC(=O)c2cc(O)c(O)c(OC(=O)c3cc(O)c(O)c(O)c3)c2)[C@@H]1OC(=O)c1cc(O)c(O)c(OC(=O)c2cc(O)c(O)c(O)c2)c1)c1cc(O)c(O)c(OC(=O)c2cc(O)c(O)c(O)c2)c1	.	-	-	?	.	.
COc1cc(N/N=C/c2ccccc2O)ncn1	-96	-	-	-	-88	-
COC(=O)CNC(c1ccccc1)c1cc(Br)ccc1NC(=O)CCN1CCOCC1 (stereo not given)	.	-	-	2.24µM	-	-
CCOC(=O)CNC(c1ccccc1)c1cc(Br)ccc1NC(=O)CCN1CCOCC1 (stereo not given)	.	-	-	?	-	-
Cc1ccc(S(=O)(=O)c2cn(Cc3ccccc3)c3cc(N4CCOCC4)c(F)cc3c2=O)cc1	.	-	.	-	.	.
CCc1sc(-c2cc3cccc(OC)c3oc2=O)nc1-c1ccccc1	.	-	.	-	.	.
CN1CCN/C1=C(/C(Cl)=C(Cl)Cl)[N+](=O)[O-]	-	-	-	3.16µM	-	-
Cc1ccc(-c2ccc(CCC(=O)O)o2)cc1	-	-	-	22.4µM	-	-
Cc1ccc(-c2nc3ccccn3c2Nc2ccccc2C)s1	.	-	.	-	.	.
O=c1c(-c2c(O)cc(O)c3c(=O)cc(-c4ccc(O)cc4)oc23)c(-c2ccc(O)cc2)oc2cc(O)cc(O)c12	-	-	-	-	-68	-
c1ccc(-c2n[nH]c(-c3ccccn3)n2)cc1	-92	-	-	-	-91	-
COc1ccc(C(=O)Nc2nc3ccccc3[nH]2)cc1S(=O)(=O)N1CCCC1	-70	-	-	-[0.457 µM]	?	-
COc1ccc(OC)c(NC(=O)CCN2CCN(c3ccccc3F)CC2)c1	-	-	-	-	-	-
Cc1oc2ccc(O)c(CN3CCN(C)CC3)c2c1C(=O)Nc1cccc(C(F)(F)F)c1	.	-	.	-	.	.
OC(C[n+]1c(Cl)ccc2ccccc21)c1ccccc1 (stereo not given)	.	-	.	40µM	.	.
C=CCn1c(SCC(=O)Nc2ccc3c(c2)OCO3)nnc1-c1cc(Br)ccc1O	-92	-	.	-	-85	-
CCOC(=O)N1C=CC=C[C@@H]2[C@@H](N3C(=O)c4ccccc4C3=O)C(=O)N21	-	-	-	15.8µM	-	-
Cc1csc(N/N=C/c2ccccc2F)n1	-	-	-	-	-	-
CCN(CCCNC(=O)c1ccc(Sc2ccc(F)cc2)c(NC(C)=O)c1)c1ccccc1	.	-	.	-	.	.
O=C1C(=O)C(c2ccc(O)cc2O)Oc2cc(O)cc(O)c21 (stereo not given)	.	-	.	4.47µM	.	.
O=C(On1c(-c2ccccc2)nc2ccccc2c1=O)c1ccco1	-	-	.	5µM	-	-
CCOc1ccc(C(=O)N/N=C/c2cc([N+](=O)[O-])cs2)cc1	-	-	-	-	-	-
O=C(CC1CC2CCC1C2)Nc1nc(-c2ccccn2)cs1 (stereo not given)	?	-	-	-	?	-
